Assay outcomes: PubChem, National Center for Advancing Translational Sciences (NCATS)
ELG1 repair inh: blocks ELG1-dependent DNA repair in HEK293T cells. Potency, µM (titrated, usually from 46.1 µM), hits mostly inhibitors. HEK293T ELG1-luciferase reporter, luminescence, 16 h; DNA damage induced by 5-fluorouridine. 2.3% of 330,000 active; also: nearly all actives have a fitted effect of over 55% in size
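HEK293T cells expressing luciferase-tagged ELG1 (2,000/well) received 5-Fluorouridine plus compound or DMSO for 16 hr at 37 °C. Luciferase was read by ONE-Glo luminescence after 30 min at room temperature.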
BRCA1 expr up: BRCA1 expression activation; Potency, µM (highest dose often 46.1 µM), hits mostly activators; MCF7-BRCA1-FFLuc reporter, luminescence, 48 h; response scale: scaled: vehicle 0%, 10 µM genistein 100%; 1.1% of 380,000 active; also: nearly all actives have a fitted effect of over 80% in size
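Compounds are tested at multiple concentrations on MCF7 BRCA1-luciferase reporter cells seeded at 2000 per well; after 48 h, a single luminescence end-point is taken and curves fitted to the normalized data.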
IL2 activator: IL-2 activation; IL-2 activation reporter assay, cell-based qHTS; stimulated with anti-CD3/CD4/CD28 beads; in transgenic mouse T cells; activation, % (series mostly up to about 46 µM); 0.065% of 360,000 active; in the data active = activation above about 50%; inconclusive = mostly about 30% to 49%
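Readout: EGFP and DsRed signals by fluorescent plate cytometry. Unstimulated transgenic mouse T cells received compound 60 min before antibody-bead stimulation, then incubated 18 h at 37 degrees C.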
Nrf2 activator: activates Nrf2 signaling | AREc32 ARE-luciferase reporter (MCF7-derived line), luminescence, 24 h | AID 624171 | 0.31% of 410,000 active | Potency, µM (top dose mostly 46.1 µM), usual class: activators; also: nearly all actives have a fitted effect of over 65% in size
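For detection, Steady-Glo was added and plates sat 30 min at RT; before that, AREc32_Fluc cells grown overnight in OPTI-MEM/5% FBS had been treated with 23 nL compound for 24 hr at 37 deg C.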
ELG1 FLuc counter: luciferase inhibition in cell-free luciferin readout for ELG1 hits; shares compounds with ELG1 repair inh; cell-free firefly luciferase luminescence counter-screen, ViewLux; Potency, µM (titrated, usually from 46.1 µM), hits mostly inhibitors; 3% of 350 active; AID 624247
ELG1-Luc inh: inhibits ELG1-dependent DNA repair in HEK293T cells, confirmed | shares compounds with ELG1 repair inh | HEK293T ELG1-luciferase levels, luminescence; cells co-treated with 5-fluorouridine | Potency, µM (series often up to 46.1 µM), usual class: inhibitors | 68% of 670 active | AID 624248; also: nearly all actives have a fitted effect of over 55% in size
Target sequence (Q96QE3 whole entry, looked up): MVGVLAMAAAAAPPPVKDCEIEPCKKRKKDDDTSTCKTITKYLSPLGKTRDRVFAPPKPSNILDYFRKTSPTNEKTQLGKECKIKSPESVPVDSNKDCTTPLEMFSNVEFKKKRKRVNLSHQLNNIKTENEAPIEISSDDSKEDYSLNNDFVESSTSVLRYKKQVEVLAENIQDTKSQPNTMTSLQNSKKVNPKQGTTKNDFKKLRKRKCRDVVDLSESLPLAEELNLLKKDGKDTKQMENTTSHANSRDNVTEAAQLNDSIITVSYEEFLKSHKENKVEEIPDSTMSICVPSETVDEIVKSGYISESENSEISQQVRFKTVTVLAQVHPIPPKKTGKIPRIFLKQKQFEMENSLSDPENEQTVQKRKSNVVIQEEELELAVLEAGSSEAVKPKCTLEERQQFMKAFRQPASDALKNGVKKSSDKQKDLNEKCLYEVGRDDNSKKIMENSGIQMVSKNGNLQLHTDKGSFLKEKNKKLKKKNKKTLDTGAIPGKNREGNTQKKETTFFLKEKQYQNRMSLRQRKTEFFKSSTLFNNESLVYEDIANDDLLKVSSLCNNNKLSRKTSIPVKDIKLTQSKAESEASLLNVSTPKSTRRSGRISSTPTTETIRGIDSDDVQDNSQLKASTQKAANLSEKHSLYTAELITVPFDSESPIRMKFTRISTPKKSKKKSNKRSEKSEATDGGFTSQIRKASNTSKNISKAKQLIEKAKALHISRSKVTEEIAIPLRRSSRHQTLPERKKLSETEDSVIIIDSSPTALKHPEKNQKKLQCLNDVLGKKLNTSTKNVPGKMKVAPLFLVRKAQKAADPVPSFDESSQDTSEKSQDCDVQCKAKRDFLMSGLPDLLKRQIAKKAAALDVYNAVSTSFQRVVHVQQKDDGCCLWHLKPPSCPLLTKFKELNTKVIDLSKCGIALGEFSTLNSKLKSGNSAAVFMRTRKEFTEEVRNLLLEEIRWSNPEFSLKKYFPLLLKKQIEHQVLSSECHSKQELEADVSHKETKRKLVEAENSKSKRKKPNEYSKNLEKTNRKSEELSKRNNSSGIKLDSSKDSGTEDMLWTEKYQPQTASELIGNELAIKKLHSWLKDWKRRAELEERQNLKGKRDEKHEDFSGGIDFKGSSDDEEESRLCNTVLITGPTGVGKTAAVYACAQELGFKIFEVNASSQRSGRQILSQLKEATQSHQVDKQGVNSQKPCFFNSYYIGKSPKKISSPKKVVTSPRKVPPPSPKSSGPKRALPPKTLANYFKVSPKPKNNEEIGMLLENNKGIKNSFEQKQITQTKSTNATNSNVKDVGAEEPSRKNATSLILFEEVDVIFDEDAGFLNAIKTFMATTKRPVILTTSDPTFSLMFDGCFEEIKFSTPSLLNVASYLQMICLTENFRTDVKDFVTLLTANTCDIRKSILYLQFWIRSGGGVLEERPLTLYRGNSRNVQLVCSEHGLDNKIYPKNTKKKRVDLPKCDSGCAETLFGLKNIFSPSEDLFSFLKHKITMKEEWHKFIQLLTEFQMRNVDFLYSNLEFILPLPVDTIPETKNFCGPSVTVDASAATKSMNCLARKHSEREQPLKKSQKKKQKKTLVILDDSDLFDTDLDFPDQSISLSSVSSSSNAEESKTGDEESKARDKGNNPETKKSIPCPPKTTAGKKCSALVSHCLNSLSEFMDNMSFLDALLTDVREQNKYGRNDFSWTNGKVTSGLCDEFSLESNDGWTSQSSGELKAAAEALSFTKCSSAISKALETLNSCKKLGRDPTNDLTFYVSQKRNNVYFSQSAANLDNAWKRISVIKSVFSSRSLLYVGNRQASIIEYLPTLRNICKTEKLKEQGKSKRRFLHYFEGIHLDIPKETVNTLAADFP
ELG1-Luc MMS: inhibits ELG1-dependent repair under MMS stimulation in HEK293T cells. shares compounds with ELG1 repair inh. HEK293T luciferase-tagged ELG1 level, MMS stimulated. Potency, µM (top dose mostly 46.1 µM), usual class: inhibitors. 53% of 670 active. AID 624249; also: nearly all actives have a fitted effect of over 60% in size
ELG1 5FU viab: confirmation of ELG1 repair inhibitors: viability with 5FU. shares compounds with ELG1 repair inh. 670 tested, under 10 active. cell viability with 5-FU, ELG1-dependent repair. AID 624250. Potency, µM (top dose mostly 46.1 µM), usual class: cytotoxic;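 also: ELG1-luc HEK293T cells cotreated with 5-fluorouridine at 10 µM final; viability measured 16 h after compound addition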
ELG1 MMS viab: confirmation of ELG1 repair inhibitors: viability with MMS; shares compounds with ELG1 repair inh; Cell viability with MMS, ELG1-dependent DNA repair; Potency, µM (series often up to 46.1 µM), most hits filed as cytotoxic; 33% of 670 active;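 also: ELG1-luc HEK293T cells co-treated with 10 µM MMS; viability read 16 h after compound addition; nearly all actives have a fitted effect of over 60% in size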
Cell viab unstim: counter-screen for ELG1 repair inhibitors: unstimulated cell viability; shares compounds with ELG1 repair inh; Potency, µM (titrated, usually from 45.9 µM), usual class: cytotoxic; cell viability counter-screen, unstimulated, luminescence; 8% of 900 active;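 also: compound exposure lasted 16 hours before reading; nearly all actives have a fitted effect of over 55% in size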
FLuc biochem: firefly luciferase inhibition counter-screen; shares compounds with ELG1 repair inh; purified firefly luciferase, luminescence counter-screen; Potency, µM (titrated, usually from 57.5 µM), hits mostly inhibitors; 10% of 350 active
Each line names hits and unclear results; the compound was inactive in the other large screens (follow-up assays come after a bar, where shown). Compounds with a hit are over-represented: about 3.1% of the library has one in this group of screens. Unless noted, calls follow the shape of the dose curve; as a rule, active = well fitted curve in the direction sought with a large enough effect; inconclusive = small, poorly fitted or top-dose-only effect, or another doubt; inactive = no such curve, though single readings can be large; an effect the other way counts as inactive or inconclusive.

C(=C\c1c[nH]c2ccccc12)/c1ccc2ccccc2n1	none (no result: ELG1 repair inh, IL2 activator, Nrf2 activator) | ELG1 FLuc counter inactive | Cell viab unstim inconclusive | FLuc biochem 0.116µM
CCn1cc(C(=O)Nc2cccc(NC(C)=O)c2)c2cc(OC)c(OC)cc2c1=O	ELG1 repair inh inconclusive
O=C(Nc1ccc(N2CCN(Cc3ccccc3F)CC2)cc1)c1ccc([N+](=O)[O-])o1	ELG1 repair inh 2.6µM, Nrf2 activator inconclusive | ELG1-Luc inh 4µM | ELG1-Luc MMS 4.4µM | ELG1 5FU viab inactive | ELG1 MMS viab 6.3µM | Cell viab unstim inactive
COc1ccc(OC)c(NC(=O)c2ccc3c(=O)n(CCc4ccccc4)c(=S)[nH]c3c2)c1	ELG1 repair inh 1.5µM | ELG1-Luc inh inconclusive | ELG1-Luc MMS 0.56µM | ELG1 5FU viab inactive | ELG1 MMS viab 0.63µM | Cell viab unstim inconclusive
O=c1c2ccccc2oc2c1ccc1ccccc12	ELG1 repair inh inconclusive, Nrf2 activator inconclusive | Cell viab unstim inactive
CCCc1cc(=O)oc2cc(OCC(=O)N3CCN(C(=O)C4COc5ccccc5O4)CC3)ccc12 (centres undefined)	ELG1 repair inh 3.66µM | ELG1-Luc inh 3.15µM | ELG1-Luc MMS inconclusive | ELG1 5FU viab inconclusive | ELG1 MMS viab inactive | Cell viab unstim inconclusive
CCn1cc(C(=O)Nc2ccc3c(c2)OCCO3)c2cc(OC)c(OC)cc2c1=O	ELG1 repair inh 5.8µM | ELG1 FLuc counter inactive | ELG1-Luc inh 7.06µM | ELG1-Luc MMS inconclusive | ELG1 5FU viab inconclusive | ELG1 MMS viab inconclusive | Cell viab unstim inconclusive | FLuc biochem inactive
O=C(COc1ccc2ccc(=O)oc2c1)N1CCN(C(=O)C2COc3ccccc3O2)CC1 (centres undefined)	ELG1 repair inh 1.46µM | ELG1-Luc inh 2.81µM | ELG1-Luc MMS inactive | ELG1 5FU viab inconclusive | ELG1 MMS viab inactive | Cell viab unstim inactive
CCC(C)NC(=O)CSc1nc2cc3c(cc2c(=O)n1CCCC(=O)NCCc1ccc(OC)c(OC)c1)OCO3 (centres undefined)	none (no result: ELG1 repair inh, BRCA1 expr up, IL2 activator)
COc1ccc(NC(=O)CN2CCN(C3c4ccccc4-c4ccccc43)CC2)c(OC)c1	ELG1 repair inh 3.7µM | ELG1-Luc inh 4µM | ELG1-Luc MMS 8.9µM | ELG1 5FU viab inconclusive | ELG1 MMS viab inconclusive | Cell viab unstim inactive
Cc1nc2cccnc2n1-c1cccc(C(=O)NCc2ccc(OC(C)C)cc2)c1	none (no result: ELG1 repair inh, BRCA1 expr up, IL2 activator)
C=CC[C@@H](CC(=O)N[C@H](CO)Cc1ccccc1)C(=O)NC[C@H](OC(=O)[C@@H](CC=C)Cc1ccc(F)cc1)c1ccccc1	ELG1 repair inh 4.6µM | ELG1-Luc inh inconclusive | ELG1-Luc MMS 10µM | ELG1 5FU viab inconclusive | ELG1 MMS viab inactive | Cell viab unstim inactive
Cc1nc(N2CCN(S(=O)(=O)c3ccc(F)cc3)CC2)c2c(C)c(C)sc2n1	none | ELG1 FLuc counter inactive | ELG1-Luc inh inactive | ELG1-Luc MMS inactive | ELG1 5FU viab inactive | ELG1 MMS viab inactive | Cell viab unstim inactive | FLuc biochem inactive
CCCN(C(=O)Cn1ncc2c([nH]c3ccccc32)c1=O)c1ccc(F)cc1	none (no result: ELG1 repair inh, BRCA1 expr up, IL2 activator)
C/C(=N\NC(=O)c1c(C)nc2ccccn12)c1ccc(O)cc1O	ELG1 repair inh 2.91µM | ELG1-Luc inh inconclusive | ELG1-Luc MMS inconclusive | ELG1 5FU viab inactive | ELG1 MMS viab inconclusive | Cell viab unstim inconclusive
COc1ccc(OC)c(CN2CCN(CC(=O)Nc3ccccc3C(=O)NC3CC3)CC2)c1	ELG1 repair inh inconclusive | ELG1-Luc inh 7.1µM | ELG1-Luc MMS inconclusive | ELG1 5FU viab inconclusive | ELG1 MMS viab inconclusive | Cell viab unstim inconclusive
O=C(NC1CCCC1)c1cc(-c2cccs2)on1	ELG1 repair inh inconclusive | Cell viab unstim inactive
O=C(c1ccc(CS(=O)Cc2ccc(Cl)cc2)o1)N1CCN(c2ccccn2)CC1 (centres undefined)	ELG1 repair inh inconclusive
CC(C)N1C/C(=C/c2cccnc2)C(=O)/C(=C/c2cccnc2)C1	ELG1 repair inh inconclusive, Nrf2 activator inconclusive
CCCCc1cc(=O)oc2cc(OCC(=O)NCc3ccccn3)ccc12	none
O=C1c2ccccc2C2N1CCCN2C(=O)c1sc2ccccc2c1Cl (centres undefined)	none (no result: ELG1 repair inh)
CCOc1ccccc1/C=N/Nc1ccccc1[N+](=O)[O-]	ELG1 repair inh inconclusive
O=C(c1ccc(-c2ccccc2Cl)o1)N1CCCCCCC1	BRCA1 expr up inconclusive (no result: ELG1 repair inh)
O=C(Nc1nc(-c2ccccn2)cs1)c1ccc(S(=O)(=O)N2CCCCC2)cc1	ELG1 repair inh 0.65µM (no result: BRCA1 expr up, IL2 activator, Nrf2 activator) | ELG1 FLuc counter inconclusive | ELG1-Luc inh 36µM | ELG1-Luc MMS 26µM | ELG1 5FU viab inactive | ELG1 MMS viab 36µM | Cell viab unstim inconclusive | FLuc biochem inactive
CCOC(=O)C1=C(C)NC(C)=C(C(=O)OCC)C1C(=O)OCC(=O)NCc1ccccc1	ELG1 repair inh inconclusive
CCOCCCNC(=O)c1ccc2c(c1)ncn2C1CCCC1	ELG1 repair inh inconclusive, BRCA1 expr up inconclusive
CCc1cccc(NC(=O)Cn2cc(C=O)c3ccccc32)c1	ELG1 repair inh 3.7µM | ELG1-Luc inh inconclusive | ELG1-Luc MMS 2.5µM | ELG1 5FU viab inactive | ELG1 MMS viab 2.8µM | Cell viab unstim inactive
CNC(=O)c1cc(-c2cccs2)on1	none (no result: ELG1 repair inh, IL2 activator, Nrf2 activator) | Cell viab unstim inactive
Cc1ccc(C(=O)NN=CC(=O)c2ccccc2)c(C)c1	ELG1 repair inh inconclusive, BRCA1 expr up inconclusive | Cell viab unstim inactive
CCn1c(=O)n(CC)c2cc(S(=O)(=O)N3CCCCC3)c(C)cc21	ELG1 repair inh inconclusive | ELG1 FLuc counter inactive | Cell viab unstim inactive | FLuc biochem inactive
COc1ccc(-c2nc3sc(CCNC(=O)C(=O)Nc4ccccc4C#N)c(C)n3n2)cc1	none (no result: ELG1 repair inh, BRCA1 expr up, IL2 activator)
COc1ccc(-c2cc3cc(F)ccc3cn2)cc1	ELG1 repair inh inconclusive | Cell viab unstim inactive
